Assay in all cases: DAPPL (digital affinity profiling via proximity ligation, sequencing); 10 mM Tris-HCl pH 7.5, 50 mM NaCl, 1 mM DTT, 4% glycerol, room temperature, 30 min; GST-TFs on glutathione beads, 16-mer random dsDNA library, 0.1% formaldehyde crosslink after washing; high values mean tight binding
Experiment [1] concerns the target T1, FEV (Homo sapiens, UniProt Q99581 1-238).
T1 sequence: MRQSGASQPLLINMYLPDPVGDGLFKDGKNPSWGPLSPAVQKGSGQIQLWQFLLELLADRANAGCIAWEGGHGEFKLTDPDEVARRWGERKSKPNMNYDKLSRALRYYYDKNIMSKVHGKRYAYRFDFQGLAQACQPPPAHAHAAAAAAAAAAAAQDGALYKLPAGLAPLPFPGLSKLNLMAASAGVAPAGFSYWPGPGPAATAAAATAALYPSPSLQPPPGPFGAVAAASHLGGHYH
To be noted: protein: recombinant; tags: N-terminal GST; dsDNA, one strand shown. The essentials: (§1)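 Pools were built from human transcription factors expressed in yeast as GST fusions, captured on glutathione beads and DNA-barcoded, along with a tag-only sample. Incubation with 200 nmole of a 16-mer random double-stranded DNA library lasted 30 min at room temperature in Tris/NaCl/DTT/glycerol buffer, and was followed by washing, 0.1% formaldehyde crosslinking, proximity ligation, PCR amplification and Illumina NextSeq500 sequencing. Binding signal is the quotient of each hexamer's read frequency for a factor and its frequency for the tag-only sample.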

The target in experiment [2] is ETV5 (Homo sapiens, UniProt P41161 1-510). To be noted: protein: recombinant; tags: N-terminal GST; dsDNA, one strand shown. A digest of the protocol: as §1
Sequence of ETV5 (P41161 whole entry): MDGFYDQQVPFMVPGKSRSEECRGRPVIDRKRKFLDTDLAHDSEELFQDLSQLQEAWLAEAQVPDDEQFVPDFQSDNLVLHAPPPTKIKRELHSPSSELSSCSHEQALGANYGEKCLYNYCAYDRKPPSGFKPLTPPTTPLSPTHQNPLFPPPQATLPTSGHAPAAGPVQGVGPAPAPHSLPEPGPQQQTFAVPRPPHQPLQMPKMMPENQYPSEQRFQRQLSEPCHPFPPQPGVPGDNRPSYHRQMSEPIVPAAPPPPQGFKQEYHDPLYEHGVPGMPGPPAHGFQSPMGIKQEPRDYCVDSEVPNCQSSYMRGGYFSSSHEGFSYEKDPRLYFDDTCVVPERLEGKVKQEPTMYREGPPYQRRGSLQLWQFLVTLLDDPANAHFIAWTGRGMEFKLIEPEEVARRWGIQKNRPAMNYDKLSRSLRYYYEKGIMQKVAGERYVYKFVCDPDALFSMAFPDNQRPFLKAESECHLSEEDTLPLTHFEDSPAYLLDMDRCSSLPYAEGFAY
Experiment [3] has as its target HSF1 (Homo sapiens, UniProt Q00613 1-529). To be noted: protein: recombinant; tags: N-terminal GST; chain copies: 3; dsDNA, one strand shown. A digest of the protocol:
as §1

Experiment [4] has as its target T2, SPIC (Homo sapiens, UniProt Q8N5J4 1-248).
T2 sequence: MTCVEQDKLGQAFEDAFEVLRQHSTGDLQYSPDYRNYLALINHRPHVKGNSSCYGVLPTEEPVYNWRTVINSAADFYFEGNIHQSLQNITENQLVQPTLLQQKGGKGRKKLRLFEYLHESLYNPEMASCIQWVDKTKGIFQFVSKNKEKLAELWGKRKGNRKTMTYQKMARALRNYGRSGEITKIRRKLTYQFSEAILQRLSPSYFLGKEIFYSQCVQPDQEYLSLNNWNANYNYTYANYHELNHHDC
Conditions: protein: recombinant; tags: N-terminal GST; dsDNA, one strand shown. A digest of the protocol:
as §1

In experiment [5] the target is ELF4 (Homo sapiens, UniProt Q99607 1-663). To be noted: protein: recombinant; tags: N-terminal GST; dsDNA, one strand shown. A digest of the protocol: as §1
Sequence of ELF4 (Q99607 whole entry): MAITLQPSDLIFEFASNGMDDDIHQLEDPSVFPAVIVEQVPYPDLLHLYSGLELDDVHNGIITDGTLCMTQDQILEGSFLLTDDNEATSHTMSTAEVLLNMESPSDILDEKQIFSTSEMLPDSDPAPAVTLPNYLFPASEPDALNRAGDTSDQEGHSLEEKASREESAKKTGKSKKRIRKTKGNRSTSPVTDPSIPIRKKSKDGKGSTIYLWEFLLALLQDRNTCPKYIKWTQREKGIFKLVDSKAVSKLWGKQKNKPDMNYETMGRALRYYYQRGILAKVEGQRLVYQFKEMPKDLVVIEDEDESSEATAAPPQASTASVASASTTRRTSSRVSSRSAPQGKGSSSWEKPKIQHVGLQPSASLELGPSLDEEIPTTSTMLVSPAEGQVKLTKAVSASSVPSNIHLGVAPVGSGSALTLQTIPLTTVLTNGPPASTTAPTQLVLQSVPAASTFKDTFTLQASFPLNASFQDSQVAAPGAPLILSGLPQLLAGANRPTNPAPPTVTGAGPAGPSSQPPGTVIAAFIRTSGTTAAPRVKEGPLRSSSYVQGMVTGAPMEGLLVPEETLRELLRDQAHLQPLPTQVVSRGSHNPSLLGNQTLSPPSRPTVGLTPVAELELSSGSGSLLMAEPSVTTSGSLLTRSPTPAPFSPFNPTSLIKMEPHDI
The target in experiment [6] is T3, ELK4 (Homo sapiens, UniProt P28324-2 1-405).
T3 sequence: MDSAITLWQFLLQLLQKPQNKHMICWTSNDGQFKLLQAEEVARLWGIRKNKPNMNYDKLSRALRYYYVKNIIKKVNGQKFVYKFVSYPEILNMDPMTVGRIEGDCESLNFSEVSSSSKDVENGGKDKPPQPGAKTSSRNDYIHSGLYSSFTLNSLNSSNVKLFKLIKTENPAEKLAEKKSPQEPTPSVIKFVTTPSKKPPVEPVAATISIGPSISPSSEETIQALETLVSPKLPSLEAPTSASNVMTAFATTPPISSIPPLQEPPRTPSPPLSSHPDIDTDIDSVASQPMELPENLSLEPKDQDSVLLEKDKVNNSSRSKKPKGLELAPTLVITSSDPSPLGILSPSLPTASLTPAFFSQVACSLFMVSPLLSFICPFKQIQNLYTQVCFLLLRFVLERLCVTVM
To be noted: protein: recombinant; tags: N-terminal GST; dsDNA, one strand shown. The essentials: as §1

For experiment [7], the target named is T4, ETV2 (Homo sapiens, UniProt O00321 1-342).
T4 sequence: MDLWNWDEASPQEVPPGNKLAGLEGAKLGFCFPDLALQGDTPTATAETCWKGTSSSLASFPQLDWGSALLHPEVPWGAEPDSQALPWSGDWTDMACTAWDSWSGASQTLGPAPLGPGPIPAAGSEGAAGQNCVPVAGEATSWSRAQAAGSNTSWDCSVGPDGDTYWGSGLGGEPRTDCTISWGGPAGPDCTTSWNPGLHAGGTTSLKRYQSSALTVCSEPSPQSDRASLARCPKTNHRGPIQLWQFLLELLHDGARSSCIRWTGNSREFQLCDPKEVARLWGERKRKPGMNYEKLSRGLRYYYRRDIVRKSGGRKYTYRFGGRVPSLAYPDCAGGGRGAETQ
Conditions: protein: recombinant; tags: N-terminal GST; dsDNA, one strand shown. A digest of the protocol:
as §1

Experiment [8] deals with T5, ELF3 (Homo sapiens, UniProt P78545 1-371).
T5 sequence: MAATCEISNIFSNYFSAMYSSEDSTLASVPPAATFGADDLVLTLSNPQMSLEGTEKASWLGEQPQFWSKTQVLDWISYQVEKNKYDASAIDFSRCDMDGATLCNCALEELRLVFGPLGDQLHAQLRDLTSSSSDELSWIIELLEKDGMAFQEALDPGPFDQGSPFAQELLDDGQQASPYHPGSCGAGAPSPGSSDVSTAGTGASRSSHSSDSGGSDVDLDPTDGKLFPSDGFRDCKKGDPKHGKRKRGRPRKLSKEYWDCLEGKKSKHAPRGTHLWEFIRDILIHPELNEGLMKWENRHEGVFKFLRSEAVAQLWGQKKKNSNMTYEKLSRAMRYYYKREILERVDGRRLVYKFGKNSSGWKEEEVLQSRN
To be noted: protein: recombinant; tags: N-terminal GST; dsDNA, one strand shown. A digest of the protocol:
as §1

Experiment [9] concerns the target CRX (Homo sapiens, UniProt O43186 1-299). To be noted: protein: recombinant; tags: N-terminal GST; dsDNA, one strand shown. The essentials:
as §1

The target of experiment [10] is ETV1 (Homo sapiens, UniProt P50549 1-477). To be noted: protein: recombinant; tags: N-terminal GST; dsDNA, one strand shown. A digest of the protocol: as §1
Sequence of ETV1 (P50549 whole entry): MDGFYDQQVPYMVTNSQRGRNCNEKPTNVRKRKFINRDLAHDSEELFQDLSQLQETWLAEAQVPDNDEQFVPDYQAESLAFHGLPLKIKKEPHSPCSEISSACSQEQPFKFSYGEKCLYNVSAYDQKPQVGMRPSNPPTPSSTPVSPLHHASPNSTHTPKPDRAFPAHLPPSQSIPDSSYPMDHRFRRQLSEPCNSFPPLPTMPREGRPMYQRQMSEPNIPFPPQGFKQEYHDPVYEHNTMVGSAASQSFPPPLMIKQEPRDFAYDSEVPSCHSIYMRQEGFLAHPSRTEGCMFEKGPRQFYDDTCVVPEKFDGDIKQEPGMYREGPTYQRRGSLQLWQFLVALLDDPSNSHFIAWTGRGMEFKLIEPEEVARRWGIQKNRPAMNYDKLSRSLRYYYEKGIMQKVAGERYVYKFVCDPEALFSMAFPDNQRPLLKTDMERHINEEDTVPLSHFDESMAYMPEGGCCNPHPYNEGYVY
In experiment [11] the target is T6, ERF (Homo sapiens, UniProt P50548 1-548).
T6 sequence: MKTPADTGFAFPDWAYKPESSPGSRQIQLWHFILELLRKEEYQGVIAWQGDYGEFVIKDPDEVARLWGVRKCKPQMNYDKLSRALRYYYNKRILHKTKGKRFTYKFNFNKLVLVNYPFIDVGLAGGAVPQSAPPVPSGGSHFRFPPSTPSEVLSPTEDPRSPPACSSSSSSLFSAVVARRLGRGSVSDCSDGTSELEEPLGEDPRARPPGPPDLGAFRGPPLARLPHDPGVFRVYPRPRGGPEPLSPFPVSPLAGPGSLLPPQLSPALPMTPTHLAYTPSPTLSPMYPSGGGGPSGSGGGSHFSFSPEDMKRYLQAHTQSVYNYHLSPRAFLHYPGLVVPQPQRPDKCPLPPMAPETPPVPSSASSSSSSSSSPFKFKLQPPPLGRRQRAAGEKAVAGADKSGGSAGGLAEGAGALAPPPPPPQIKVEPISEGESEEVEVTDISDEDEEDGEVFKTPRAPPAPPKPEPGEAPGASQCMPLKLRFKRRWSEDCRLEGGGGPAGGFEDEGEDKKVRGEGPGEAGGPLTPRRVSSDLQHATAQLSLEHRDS
To be noted: protein: recombinant; tags: N-terminal GST; dsDNA, one strand shown. The essentials: as §1

Experiment [12] deals with T7, ETV3L (Homo sapiens, UniProt Q6ZN32 1-361).
T7 sequence: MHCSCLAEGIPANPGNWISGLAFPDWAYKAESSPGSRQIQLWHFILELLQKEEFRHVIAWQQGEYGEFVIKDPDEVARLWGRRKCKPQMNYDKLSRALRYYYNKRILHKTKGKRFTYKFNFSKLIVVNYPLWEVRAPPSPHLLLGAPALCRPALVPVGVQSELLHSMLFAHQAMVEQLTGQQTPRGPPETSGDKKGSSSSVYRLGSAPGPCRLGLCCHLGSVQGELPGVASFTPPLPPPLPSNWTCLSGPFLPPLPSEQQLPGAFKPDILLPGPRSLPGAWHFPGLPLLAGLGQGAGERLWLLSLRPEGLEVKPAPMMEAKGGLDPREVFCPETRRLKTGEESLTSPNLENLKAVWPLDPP
To be noted: protein: recombinant; tags: N-terminal GST; dsDNA, one strand shown. A digest of the protocol:
as §1

The target of experiment [13] is T8, ETS2 (Homo sapiens, UniProt P15036 1-469).
T8 sequence: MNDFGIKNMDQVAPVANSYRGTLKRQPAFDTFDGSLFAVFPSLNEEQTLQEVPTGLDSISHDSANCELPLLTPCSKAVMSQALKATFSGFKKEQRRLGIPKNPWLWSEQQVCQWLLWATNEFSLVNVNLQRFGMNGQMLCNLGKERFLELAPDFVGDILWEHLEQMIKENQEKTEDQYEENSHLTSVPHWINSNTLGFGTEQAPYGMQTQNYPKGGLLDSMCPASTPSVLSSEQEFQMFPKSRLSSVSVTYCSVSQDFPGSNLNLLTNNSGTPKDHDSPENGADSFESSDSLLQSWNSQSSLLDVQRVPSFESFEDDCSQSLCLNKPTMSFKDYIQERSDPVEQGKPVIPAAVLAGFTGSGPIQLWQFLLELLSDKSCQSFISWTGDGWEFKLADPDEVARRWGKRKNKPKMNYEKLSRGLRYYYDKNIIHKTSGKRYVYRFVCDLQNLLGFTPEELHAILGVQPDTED
To be noted: protein: recombinant; tags: N-terminal GST; dsDNA, one strand shown. The essentials: as §1

Experiment [14] concerns the target T9, SPDEF (Homo sapiens, UniProt O95238 1-335).
T9 sequence: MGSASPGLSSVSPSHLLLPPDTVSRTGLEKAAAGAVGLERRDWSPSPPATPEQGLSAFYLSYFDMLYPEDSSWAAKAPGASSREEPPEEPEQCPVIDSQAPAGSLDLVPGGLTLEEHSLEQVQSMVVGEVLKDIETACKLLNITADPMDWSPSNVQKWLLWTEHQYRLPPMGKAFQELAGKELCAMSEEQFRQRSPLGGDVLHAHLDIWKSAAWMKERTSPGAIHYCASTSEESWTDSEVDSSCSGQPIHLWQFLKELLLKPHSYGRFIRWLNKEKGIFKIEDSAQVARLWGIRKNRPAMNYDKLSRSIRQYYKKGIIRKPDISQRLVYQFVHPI
To be noted: protein: recombinant; tags: N-terminal GST; dsDNA, one strand shown. The essentials: as §1

For experiment [15], the target named is T10, ETV7 (Homo sapiens, UniProt Q9Y603 1-341).
T10 sequence: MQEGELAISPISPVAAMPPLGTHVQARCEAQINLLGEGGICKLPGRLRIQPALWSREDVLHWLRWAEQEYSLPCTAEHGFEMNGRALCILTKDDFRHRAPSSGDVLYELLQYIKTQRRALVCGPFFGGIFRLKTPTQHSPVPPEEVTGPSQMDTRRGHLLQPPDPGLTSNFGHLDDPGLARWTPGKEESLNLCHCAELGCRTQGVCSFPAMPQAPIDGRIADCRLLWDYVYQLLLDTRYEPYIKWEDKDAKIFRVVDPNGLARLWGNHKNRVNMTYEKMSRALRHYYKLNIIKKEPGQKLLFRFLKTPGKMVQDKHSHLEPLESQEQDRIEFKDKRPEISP
Conditions: protein: recombinant; tags: N-terminal GST; dsDNA, one strand shown. A digest of the protocol:
as §1

Experiment [16] concerns the target T11, ELF5 (Homo sapiens, UniProt Q9UKW6-2 1-255).
T11 sequence: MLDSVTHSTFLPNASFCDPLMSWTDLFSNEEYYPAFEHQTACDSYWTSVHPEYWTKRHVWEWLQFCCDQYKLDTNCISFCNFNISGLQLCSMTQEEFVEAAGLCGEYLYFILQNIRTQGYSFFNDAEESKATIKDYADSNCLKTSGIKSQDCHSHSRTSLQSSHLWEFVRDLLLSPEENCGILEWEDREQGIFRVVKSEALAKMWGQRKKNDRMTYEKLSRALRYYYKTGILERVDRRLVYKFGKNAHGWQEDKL
Conditions: protein: recombinant; tags: N-terminal GST; dsDNA, one strand shown. The essentials:
as §1

Experiment [17] deals with T12, ETV3 (Homo sapiens, UniProt P41162-2 1-143).
T12 sequence: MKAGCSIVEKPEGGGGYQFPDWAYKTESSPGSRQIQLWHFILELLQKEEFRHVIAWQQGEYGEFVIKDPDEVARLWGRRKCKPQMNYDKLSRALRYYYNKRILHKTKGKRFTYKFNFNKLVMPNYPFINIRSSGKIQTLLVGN
Conditions: protein: recombinant; tags: N-terminal GST; dsDNA, one strand shown. The essentials:
as §1

Experiment [18] deals with ETV6 (Homo sapiens, UniProt P41212 1-452). Conditions: protein: recombinant; tags: N-terminal GST; dsDNA, one strand shown. The essentials:
as §1

Sequence of HSF1 (Q00613 whole entry): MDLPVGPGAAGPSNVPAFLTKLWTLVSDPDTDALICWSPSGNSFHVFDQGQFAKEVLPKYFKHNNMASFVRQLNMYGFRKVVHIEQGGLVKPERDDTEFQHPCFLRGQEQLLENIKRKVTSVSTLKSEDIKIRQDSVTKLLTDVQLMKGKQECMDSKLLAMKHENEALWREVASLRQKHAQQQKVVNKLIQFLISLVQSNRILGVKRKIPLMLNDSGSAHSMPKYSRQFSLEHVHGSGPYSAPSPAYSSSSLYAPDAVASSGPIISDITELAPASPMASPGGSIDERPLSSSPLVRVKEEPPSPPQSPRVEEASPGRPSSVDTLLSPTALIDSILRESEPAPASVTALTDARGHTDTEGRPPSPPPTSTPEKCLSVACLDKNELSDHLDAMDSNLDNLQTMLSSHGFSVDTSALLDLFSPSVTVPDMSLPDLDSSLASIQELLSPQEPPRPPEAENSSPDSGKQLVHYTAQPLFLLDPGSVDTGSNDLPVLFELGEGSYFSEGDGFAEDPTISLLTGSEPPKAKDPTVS
Sequence of CRX (O43186 whole entry): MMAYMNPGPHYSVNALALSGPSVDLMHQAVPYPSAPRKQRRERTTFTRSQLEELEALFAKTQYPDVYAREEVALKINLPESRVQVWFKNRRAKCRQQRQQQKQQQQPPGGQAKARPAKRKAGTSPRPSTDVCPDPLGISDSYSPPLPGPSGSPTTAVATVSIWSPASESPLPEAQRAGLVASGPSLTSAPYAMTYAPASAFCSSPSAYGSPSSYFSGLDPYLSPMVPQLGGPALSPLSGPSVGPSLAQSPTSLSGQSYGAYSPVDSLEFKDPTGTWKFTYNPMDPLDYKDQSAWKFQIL
Sequence of ETV6 (P41212 whole entry): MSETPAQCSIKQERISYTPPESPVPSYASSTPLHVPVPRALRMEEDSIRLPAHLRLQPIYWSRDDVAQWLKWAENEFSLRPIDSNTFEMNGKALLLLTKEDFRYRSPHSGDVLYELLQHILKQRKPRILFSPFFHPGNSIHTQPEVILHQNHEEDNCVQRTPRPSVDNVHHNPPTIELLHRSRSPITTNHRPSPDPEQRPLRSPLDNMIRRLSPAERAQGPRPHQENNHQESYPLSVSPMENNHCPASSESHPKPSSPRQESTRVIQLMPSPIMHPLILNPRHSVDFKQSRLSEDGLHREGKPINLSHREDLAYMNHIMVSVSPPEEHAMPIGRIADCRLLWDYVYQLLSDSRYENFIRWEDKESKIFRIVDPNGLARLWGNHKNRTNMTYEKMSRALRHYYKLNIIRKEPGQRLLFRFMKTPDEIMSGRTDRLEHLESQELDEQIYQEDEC

For the sequence GGTCTC, the binding signal in [1] was 2.46 fold enrichment (6-mer frequency, TF over GST control); in experiment [2] it was 2.46 fold enrichment (6-mer frequency, TF over GST control); in experiment [3], 1.44 fold enrichment (6-mer frequency, TF over GST control); in experiment [4], 2.4 fold enrichment (6-mer frequency, TF over GST control); in [5] it was 2.51 fold enrichment (6-mer frequency, TF over GST control); in experiment [6], 2.64 fold enrichment (6-mer frequency, TF over GST control). For the same sequence, the binding signal in experiment [7] is 2.18 fold enrichment (6-mer frequency, TF over GST control); in experiment [8], 2.29 fold enrichment (6-mer frequency, TF over GST control); in experiment [9], 1.48 fold enrichment (6-mer frequency, TF over GST control); in experiment [10], 2.58 fold enrichment (6-mer frequency, TF over GST control); in [11], 2.29 fold enrichment (6-mer frequency, TF over GST control); in [12] it was 2.36 fold enrichment (6-mer frequency, TF over GST control). Besides, the binding signal is 2.55 fold enrichment (6-mer frequency, TF over GST control) in experiment [13]; 1.93 fold enrichment (6-mer frequency, TF over GST control) in [14]; 2.04 fold enrichment (6-mer frequency, TF over GST control) in experiment [15]; 2.18 fold enrichment (6-mer frequency, TF over GST control) in [16]; 2.64 fold enrichment (6-mer frequency, TF over GST control) in [17]; 1.99 fold enrichment (6-mer frequency, TF over GST control) in experiment [18].

The values are drawn from PMC7862700, “An all-to-all approach to the identification of sequence-specific readers for epigenetic DNA modifications on cytosine”.
